Assay results as given in PubChem BioAssay (Tox21).
Results filed as inconclusive are left out. Unmarked numbers belong to inactive results. Activity calls are given as the source filed them. Calls follow the shape of the full dose curve.

Test: qHTS assay to identify small molecule antagonists of the sonic hedgehog signaling (Shh) pathway (AID 1259369); also: nearly all actives have a fitted effect of over 45% in size
Conditions: NIH/3T3 Gli1-Luc reporter, Shh antagonist, luminescence 24 h; series mostly up to 92.4 µM; activity change, negative = inhibition: at the top concentration
Source text: U.S. Tox21 Program National Center for Advancing Translational Sciences [NCATS] NIH Chemical Genomics Center [NCGC] U.S. Environmental Protection Agency [EPA] National Institutes of Environmental Health Sciences [NIEHS] National Toxicology Program [NTP] U.S. Food and Drug Administration [FDA] Tox21 Assay Overview: The sonic hedgehog (Shh) pathway is essential for normal embryonic development. Dysregulation of the Shh pathway can cause severe developmental defects in organs. Therefore chemicals that interfere with the pathway are potential developmental toxicants. A cell line designated 3T3Gli1-Luc (DMB/OARSA/CFSAN/FDA, Laurel, MD), a NIH/3T3 derived clone containing stably integrated Gli1-Luc reporter is used to detect chemical interference of the Shh pathway, by changes in the expression of the firefly Luc gene under the control of the Gli1 transcriptional response element. This cell line was used to screen Tox21 libraries for identifying and prioritizing the potential developmental toxicants that interfere Shh pathway. Conditioned medium-stimulated mode was used to screen for chemicals inhibiting Shh signaling.
Tox21 Assay Protocol Summary: 3T3 Gli1-Luc cells were dispensed at 2,000 per well in 5uL of culture medium into white solid bottom 1536-well plates (Greiner Bio-One, Monroe, NC) using a Multidrop Combi (Thermo Scientific, Waltham, MA) dispenser. The assay plates were incubated at 37 C and 5% CO2 for 4hr, and then 23nL of compounds dissolved in DMSO and positive control were transferred using a Pintool station (Wako, San Diego, CA). The compound transfer was followed by the addition of 1ul conditioned medium or assay buffer using two separate tips of Flying Reagent Dispenser (FRD, Aurora Discovery, San Diego, CA). The assay plates were incubated at 37C and 5% CO2 for 24hr. For luciferase read, 4uL of Amplite Luciferase reporter gene assay reagent (AAT Bioquest, Inc. Sunnyvale, CA) was added to each well of the assay plates using FRD and incubated at room temperature for 30min. The luminescence signal was measured using a ViewLux plate reader (Perkin Elmer, Shelton, CT).
% is scaled to controls: 0 for no effect and ±100 for the full control effect; potency is read from the fitted curve at half-maximal effect.

Compound | activity change, negative = inhibition | Potency
CCCCCCCC1CCCC1=O (stereo not given) | -1.43% | –
CC(COc1ccccc1)NN (stereo not given) | 33.4% [at 42.5 µM] | –
CC(C#N)(CCC(=O)O)N=NC(C)(C#N)CCC(=O)O (stereo not given) | 17.7% | –
O=CN(CCO)CCO | 4.86% | –
CC1(C)OC[C@@H](COC(=O)CCc2ccc(OC[C@@H](O)CNCCNC(=O)N3CCOCC3)cc2)O1 | 0.532% [at 42.5 µM] | –
CC(=O)c1cnccn1 | -8.9% | –
CC(CC=O)CC(C)(C)C (stereo not given) | 5.8% | –
CC1=C(C/C=C(\C)CCC[C@H](C)CCC[C@H](C)CCCC(C)C)C(=O)c2ccccc2C1=O | 11.9% [at 42.5 µM] | –
CN(C)CCCCCCN(C)C | -14.9% | –
COc1cc(C)nc(-n2nc(C)cc2OC)n1 | 0.0364% [at 42.5 µM] | –
Clc1cc(Cl)cc(Cl)c1 | 0% | –
CCCCCC(C)N (stereo not given) | 8.04% [at 42.5 µM] | –
CCCCCCC1CCC(=O)O1 (stereo not given) | 9.83% | –
CC1=NS(=O)(=O)c2cc(Cl)ccc2N1 | 16.9% [at 42.5 µM] | –
COc1cc(C(=O)OC(COCCC(C)C)CN2CCOCC2)cc(OC)c1OC (stereo not given) | 31.5% [at 42.5 µM] | –
CC(N)C12CC3CC(CC(C3)C1)C2 (stereo not given) | -28.2% [at 42.5 µM] | –
NC(=O)N[C@@H](CCC(=O)O)C(=O)O | 5.78% [at 42.5 µM] | –
CC(=O)Oc1cccc(C)c1 | 3.53% [at 42.5 µM] | –
CC(C)COC(=O)c1ccc(N)cc1 | 2.59% [at 42.5 µM] | –
Cc1coc2ccccc2c1=O | 23.7% [at 42.5 µM] | –

Compound | activity change, negative = inhibition | Potency
C=CCOCC(O)CO (stereo not given) | 0% | –
COc1cc(C(=O)NCc2ccc(OCCN(C)C)cc2)cc(OC)c1OC | -28.3% [at 42.5 µM] | –
CNC(=O)Nc1ccc(Cl)c(Cl)c1 | -17.5% | –
CCC(=O)OCc1ccccc1 | 0% | –
CC(C)(C#N)Nc1nc(Cl)nc(NC2CC2)n1 | – | 243 nM (active)
CC1(C)[C@@H]2CC[C@@]1(C)[C@H](O)C2 | 27.4% | –
C[N+]1(C)CCCC(OC(=O)C(O)(c2ccccc2)c2ccccc2)C1 (stereo not given) | 11.2% [at 42.5 µM] | –
CC(C)C(=O)OC(=O)C(C)C | 4.93% | –
COc1ccccc1OCC1CNC(=O)O1 (stereo not given) | 24.4% [at 42.5 µM] | –
C[N+]12CCC(CC1)C(OC(=O)C(O)(c1ccccc1)c1ccccc1)C2 (stereo not given) | 20.6% [at 42.5 µM] | –
CN1CCN(c2cc3c(nn2)Oc2ccccc2N3C)CC1 | -8.36% [at 19 µM] | –
CCC(C)(CCCC(C)C)OC(C)=O (stereo not given) | 0.035% | –
Cc1ncc(COP(=O)(O)O)c(C=O)c1O | 4.99% [at 42.5 µM] | –
Nc1ccn([C@@H]2O[C@H](CO)[C@@H](O)C2O)c(=O)n1 (stereo not given in full) | 0% | –
CN(C)CCCN(C)CCCN(C)C | 5.39% | –
CC(C)C[C@@H](N)C(=O)O | 18.9% [at 19 µM] | –
CCCCCCCCCCCCCCCCCCO | 5.27% [at 42.5 µM] | –
O=C(O)CCCC[P+](c1ccccc1)(c1ccccc1)c1ccccc1 | 33.1% [at 42.5 µM] | –
N[C@@H](CCC(=O)O)C(=O)O | -4.76% | –
CCCO[Si](OCCC)(OCCC)OCCC | 23.1% | –
